Lassa entry inh – qHTS for Inhibitors of binding or entry into cells for Lassa Virus | Lassa virus pseudotype entry inhibition, cell reporter | Potency, µM (top dose mostly 37.9 µM), inactives show at the highest dose activity change, negative = inhibition, hits mostly inhibitors | actives 1.2% (n = 300,000); calls by dose curve; tested in HEK293 cells; further: potency means the concentration at half of the fitted maximal effect; nearly all actives have a fitted effect of over 50% in size
Pf growth 48h – Primary qHTS for delayed death inhibitors of the malarial parasite plastid, 48 hour incubation; AID 504832, 2011; P. falciparum luciferase growth in erythrocytes, 48 h; actives 5.9% (n = 310,000); Potency, µM (top dose mostly 28.7 µM), inactives show top-dose activity change, negative = inhibition, usual class: inhibitors; further: potency means the concentration at half of the fitted maximal effect
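A one-generation exposure of luciferase-tagged malaria parasites in RPMI 1640/Albumax erythrocyte culture, 37 C and 5% CO2. Inhibition is inferred from decreased luminescence after adding detection reagent.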
MARV entry inh – qHTS for inhibitors of binding or entry into cells for Marburg Virus | Marburg virus pseudotyped entry inhibition, cell reporter | Potency, µM (top dose mostly 37.8 µM), for the others: top-dose activity change, negative = inhibition, most hits filed as inhibitors | actives 1.8% (n = 300,000) | AID 540276, 2011; calls by dose curve; tested in HEK293 cells; further: potency means the concentration at half of the fitted maximal effect
HCV inh – qHTS Assay for Inhibitors of Hepatitis C Virus (HCV). Huh7.5.1 HCVcc-Cre infection, luciferase reporter, 44 h. Potency, µM (titrated, usually from 41.8 µM), inactives show at the top dose activity change, negative = inhibition, hits mostly inhibitors. actives 3.4% (n = 340,000); further: potency means the concentration at half of the fitted maximal effect
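After 44 h co-culture of compound, cells and HCVcc-Cre (~0.5 moi), substrate is added for 15 min at room temperature and luciferase measured over 15 sec. Cells were seeded at 1,000/well and pre-cultured 4 h.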
Pf growth 96h – Primary qHTS for delayed death inhibitors of the malarial parasite plastid, 96 hour incubation. actives 6.9% (n = 320,000). P. falciparum luciferase reporter growth, 96 h. Potency, µM (doses to about 28.7 µM), for the others: at the highest dose activity change, negative = inhibition, usual class: inhibitors; further: potency means the concentration at half of the fitted maximal effect
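Infected RBCs, 2% Hct / 0.05% parasitemia final; luciferase-reporter P. falciparum; cpd 96 h, 37 C, 5% CO2; luciferase detection reagent; luminescence.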
HCMV inh – qHTS Assay for inhibitors of the human cytomegalovirus (HCMV); HFF cells, HCMV-luciferase reporter, 72 h; stronger effect = lower value; activity change, negative = inhibition, % at 57.5 µM; actives 4.5% (n = 410,000); in the data active means activity change below about -60%; inconclusive means no clear call, values can overlap the other calls; inactive means above about -39%
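Steps: HFFs plated, 16 h 37C; compounds added; HCMV-luciferase added to MOI 1 PFU/cell; 72 h 37C; OneGlo reagent, 5 min room temperature; luminescence read, normalized to controls.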
An asterisk follows results filed as active; ? = inconclusive; / = no result given; [ ] = remark or other dose. A selection: hits, their analogues and other compounds. The true share with any hit is near 14%. Unless noted, the call rests on the fitted dose curve; in most records, active means well fitted inhibition curve with a large enough effect; inconclusive means small, poorly fitted or top-dose-only effect, or another doubt; inactive means no such curve, though single readings can be large or run the other way. On the % scale 0 is the no-effect control and ±100 the full control effect.

SMILES | Lassa entry inh | Pf growth 48h | MARV entry inh | HCV inh | Pf growth 96h | HCMV inh
CC(C)(C)NC(=O)C(=O)NNC(=O)c1cccc(Br)c1 | -14.9% | 63.5% | 17.7%[46.1 µM] | -15.5% | 2.08µM* | -30.0
C[C@@H]1CN([C@@H](C)CO)S(=O)(=O)c2ccc(Br)cc2O[C@@H]1CN(C)C(=O)NC1CCCCC1 | / | / | / | / | / | 5.2
CCOc1ccccc1N1CCN(C(=O)c2c(-c3ccccc3Cl)noc2C)CC1 | 1.2% | 9.28µM* | 13.4% | ? | -8.7% | ?
O=C(Nc1ccc(N2CCCCCC2)cc1)c1ccccc1Cl | -25.3%[46.1 µM] | 52.0% | ? | ? | ? | 57.6
COc1ccc(OC)c(CN2CCN(S(=O)(=O)c3ccc(NC(C)=O)cc3)CC2)c1 | -14.2% | -17.5% | -16.8%[46.1 µM] | -15.9% | 20.8% | -18.4
CCOc1ccccc1CNC(=O)C(C)n1nc(C)c2c(C)n(-c3ccccc3)nc2c1=O (stereo not drawn) | -23.1%[46.1 µM] | -18.5% | ? | 6.31µM* | ? | ?
O=C(c1cccs1)N1CCC(c2nc3c(nnn3Cc3ccccc3Cl)c(=O)[nH]2)CC1 | 7.94µM* | 10.4µM* | -7.0%[46.1 µM] | 0.7% | 0.0% | 69.6
Cc1nn(Cc2ccccc2)c2c1C(c1cccc(Cl)c1)C(C#N)=C(N)O2 (stereo not drawn) | -25.5% | / | ? | ? | ? | -60.2*
CCCN1CCN(C(=O)CCc2nnc3ccc(N4CCN(c5cccc(OC)c5)CC4)nn23)CC1 | / | 10.4µM* | / | 0.6% | 30.5% | -17.0
COc1cccc(NC(=O)CN(C)C(=O)c2ccccn2)c1 | / | / | / | 1.3% | / | 11.6
Cc1ccc(-n2nc3c(=O)n(C(C)C(=O)NCCCc4ccccc4)nc(C)c3c2C)cc1 (stereo not drawn) | / | ? | / | ? | 8.28µM* | 0.0
Cc1ccc(NS(=O)(=O)c2cccc(C(=O)NC3CCN(Cc4ccccc4)CC3)c2)c(C)c1 | / | / | / | 14.1µM* | / | -39.9
COc1ccc(/C=N/NC(=O)c2c(C)nc3ccc(Cl)cn23)cc1OC | / | / | / | 4.6% | 28.6% | -8.5
COc1ccc(Br)cc1CN(C)CC(=O)Nc1cccc(S(N)(=O)=O)c1 | -14.3% | 12.1% | ? | -7.7% | -4.0% | -39.2
CCC(=O)Nc1cc(-c2nn3c(C)nnc3s2)ccc1C | 13.0% | 18.2% | 11.5% | 13.0% | 7.0% | 44.1
COc1nc(-c2ccccc2)ccc1-c1noc(-c2cccnc2)n1 | 31.6% | 0.0% | 0.3% | 27.4% | -0.2% | -104.0*
O=C(COc1ccc2ccccc2c1)NC1CC(=O)N(c2cccc(F)c2)C1 (stereo not drawn) | 2.3%[46.1 µM] | / | / | / | / | 21.2
Nc1nc2n(n1)C1(CCCCC1)C1=C(CCCC1)N2 | / | -0.9% | / | / | 10.4µM* | /
CCOC(=O)c1ccc(Nc2nc3nonc3nc2Nc2cccc(C)c2C)cc1 | ? | / | ? | / | / | -97.2*
Cc1cc(C(=O)CCl)c(C)n1-c1cccc([N+](=O)[O-])c1 | ? | ? | 10µM* | ? | ? | -95.4*
CC1=C(C(=O)Nc2ccccc2)C2(CCCCC2)C(C#N)=C(S)N1 | 0.4% | / | -28.4%[46.1 µM] | -8.8% | 10.4µM* | -17.5
CCOC(=O)c1ccc(NC(=O)CN(c2ccc(C)cc2)S(=O)(=O)c2c(C)n[nH]c2C)cc1 | 2.7% | 13.1µM* | 5.6% | ? | 8.2% | -19.7
COc1ccc(N=C2SC(CC(=O)Nc3ccccc3)C(=O)N2CCc2ccccn2)cc1 (stereo not drawn) | -15.4% | ? | -6.5% | 5.3% | 14.7µM* | -28.9
O=C(Cn1nc2ccccc2n1)N/N=C/c1cc([N+](=O)[O-])ccc1O | ? | 4.65µM* | 10µM* | ? | ? | 10.7
Cc1ccc(NC(=O)Cn2c(=O)n(CCCS(=O)(=O)C3CCCCC3)c(=O)c3ccccc32)cc1F | -1.3%[46.1 µM] | / | 13.5%[46.1 µM] | / | / | -15.6

Screening results deposited in PubChem by National Center for Advancing Translational Sciences (NCATS).
